Results filed as inconclusive are left out. Activity calls are given as the source filed them. Rule for the calls: active = hit-call score of the fitted dose curve at least 0.9, where 1 is the maximum; inconclusive = response in the unintended direction; inactive = score below 0.9.

Sequence of rat Adrenergic, Alpha 1, Non-selective Receptor (Adra1), Adra1a (gene 29412) (P43140 whole entry, looked up): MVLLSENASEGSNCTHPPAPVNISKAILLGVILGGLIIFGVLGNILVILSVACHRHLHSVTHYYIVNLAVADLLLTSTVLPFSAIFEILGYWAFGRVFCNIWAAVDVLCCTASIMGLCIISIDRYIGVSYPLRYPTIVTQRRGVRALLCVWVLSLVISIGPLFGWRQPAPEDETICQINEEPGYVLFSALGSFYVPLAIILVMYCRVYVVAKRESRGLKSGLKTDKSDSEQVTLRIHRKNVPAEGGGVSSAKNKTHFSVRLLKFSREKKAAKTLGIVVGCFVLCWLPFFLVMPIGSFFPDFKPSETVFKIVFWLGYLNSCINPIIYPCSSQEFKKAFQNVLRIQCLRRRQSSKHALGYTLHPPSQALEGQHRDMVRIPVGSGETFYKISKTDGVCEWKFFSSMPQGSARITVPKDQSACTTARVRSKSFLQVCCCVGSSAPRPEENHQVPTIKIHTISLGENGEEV

The target of the assay is rat Adrenergic, Alpha 1, Non-selective Receptor (Adra1), Adra1a (gene 29412) (UniProt P43140). Kind of assay: NVS_GPCR_rAdra1_NonSelective: NovaScreen (NVS) G Protein-Coupled Receptor Assay for rat Adrenergic, Alpha 1, Non-selective Receptor (Adra1) (AID 2283289). How it is done:
NVS_GPCR_rAdra1_NonSelective is a biochemical, single-readout assay that uses extracted gene-proteins from Rat forebrain membranes in a tissue-based cell-free assay. Measurements were taken 1 hour after chemical dosing in a 48-well plate.NVS_GPCR_rAdra1_NonSelective is one of one assay component(s) measured or calculated from the NVS_GPCR_rAdra1_NonSelective assay. It is designed to make measurements of radioligand binding, a form of binding reporter, as detected with scintillation counting signals by Filter-based radiodetection technology.Data from the assay component NVS_GPCR_rAdra1_NonSelective was analyzed into 1 assay endpoint. This assay endpoint, NVS_GPCR_rAdra1_NonSelective, was analyzed in the positive analysis fitting direction relative to DMSO as the negative control and baseline of activity. Using a type of binding reporter, loss-of-signal activity can be used to understand changes in the binding as they relate to the gene Adra1a. Furthermore, this assay endpoint can be referred to as a primary readout, because the performed assay has only produced 1 assay endpoint. To generalize the intended target to other relatable targets, this assay endpoint is annotated to the gpcr intended target family, where the subfamily is rhodopsin-like receptor.
Binding assays used specific radioligands (tritiated, iodinated) with non-radioactive competitive displacement ligands in agonist or antagonist protocols (as indicated) and various reference compounds and inhibitors to titrate specific binding to receptors and transporters. Most enzyme assays (CYPs, kinases, phosphatases, proteases, HDACs) used recombinant protein and specific substrates (fluorescence mostly, some colorimetric and radioactive) and inhibitors, followed by a biochemical separation of substrate and product. All assays for the biochemical HTS were initially run in duplicate at a single concentration (10 uM for CYP450 assays and 25 uM for all others). Assay-chemical combinations meeting a pre-defined threshold (e.g., 30% inhibition and other criteria defined below) were then run in singleton concentration-response format with maximum concentration of 20 uM for CYPs and 50 uM for all others. Each assay was run with positive and negative controls, and concurrent controls on every plate. The follow-up (secondary) screen tested active chemical-pairs in concentration series, as well as a few additional assays not tested in the primary screen, some selected negative inactives, and several cases re-run in the concentration series for confirmatory purposes.
Take `COc1ccc2cc(S(=O)(=O)N[C@H](CC(=O)N[C@H](Cc3ccc(CN4[C@H](C)CCC[C@@H]4C)cc3)C(=O)N(C)C(C)C)c3ccc4c(c3)OCO4)ccc2c1`: the AC50 was 15.7 µM (active).

Consider `c1ccc(C[n+]2cccc3ccccc32)cc1`, for which the AC50 is 11.7 µM (active). Consider `COc1cc(C(=O)NC2CCN(C)CC2)ccc1Nc1ncc2c(n1)N(C1CCCC1)CC(F)(F)C(=O)N2C`, for which the AC50 is 3.85 µM (active).

`O=c1c(-c2ccc(O)cc2)coc2cc(O)cc(O)c12`: the outcome was inactive. As for `CCN(Cc1cccnc1)C(=O)c1cccc(Cl)c1[C@]1(C)C(=O)N(Cc2ccc(OC)cc2OC)c2ccc(Cl)cc21`, the AC50 is 11.4 µM (active). As for `NCc1cccc(C2CCN(C(=O)c3ccc(C#Cc4ccccc4F)o3)CC2)c1`, the AC50 is 21.5 µM (active). In the case of `CCOC(=O)O[C@H](C)OC(=O)c1ccc2c(c1)cc(C(=O)NC1CCN(C(C)C)CC1)n2Cc1cc(-c2ccc(Cl)s2)on1`, the AC50 was 33.1 µM (active). With `CN(C)c1ccc(C(=C2C=CC(=[N+](C)C)C=C2)c2ccc(N(C)C)cc2)cc1`, the AC50 was 4.81 µM (active). Regarding `O=C1c2ccccc2C(=O)N1CCc1noc(-c2ccc(CN3CCCCCC3)s2)n1`, the AC50 was 9.19 µM (active). The same measure, in the same setting: next, `Cc1cc(F)ccc1-c1cc(N2CC[C@@H](O)[C@H]2CO)ncc1N(C)C(=O)C(C)(C)c1cc(C(F)(F)F)cc(C(F)(F)F)c1`: 20.4 µM (active); `Clc1cc(Cl)c2c(c1)N=C1CCCCCN1C2`: 6.44 µM (active). As to `CC/C(=C(/CC)c1ccc(O)cc1)c1ccc(O)cc1`, the outcome was inactive. Take `Cc1occc1C(=O)Nc1ccc(C(=O)N2CCC(F)(F)/C(=C\C(=O)N3CCC(N4CCCCC4)CC3)c3ccccc32)cc1`: the AC50 is 6.08 µM (active).

Usually AC50 stands for the midpoint of the concentration-response curve, whichever way the signal moves.
